Measured values as given in PubChem BioAssay.
Where “and” joins values, the source holds several entries; their conditions need not be identical. Identical values can stand only once. Calls of active or inactive are those of the source. Cut-off read from the data, not from the text of the source, unless noted: active = parasite load remaining mostly below about 12% (no sharp cut-off); inactive = mostly above about 10%.

Assays:
[1] = P. berghei load reduction in hepatocytes – cell-based, HepG2, luciferase luminescence, HepG2 viability, primary screen (AID 624349);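 note: 100% = mean of DMSO negative control wells on the same plate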; conditions: P. berghei liver stage in HepG2, luciferase luminescence, concentration not given here; parasite load remaining: stronger effect = lower value; viability: measured here: HepG2 viability without parasites
[2] = test system: Hepatitis C virus NS3 helicase; test: blockers of NS3h binding to ssDNA – biochemical, fluorescence polarization, LOPAC1280 library, primary screen (AID 687035; in the data active = inhibition above about 37%); conditions: Purified HCV NS3 helicase, Cy5-dT15 ssDNA binding fluorescence polarization; stronger effect = higher value; concentration not given here
[3] = compounds altering Cy5-DNA-NS3h complex signal – biochemical, LOPAC1280, artefact control for HCV NS3 helicase inhibitor project (AID 687037; call rule not given here); conditions: Cy5-DNA-NS3h complex fluorescence interference counterscreen
[4] = Wnt pathway potentiators raising nuclear beta-catenin – imaging, WNT3A-conditioned medium, mouse C2C12, NPC library, primary screen (AID 1117326; in the data active = nuclear beta-catenin stimulation mostly above about 4.2%, no sharp cut-off; inactive = mostly below about 10%); conditions: stronger effect = higher value
[5] = stimulators of insulin release from INS-1E, primary screen, cell-based, 5 mM glucose, NPC library (AID 1117329;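 active = compound raises insulin release from rat beta cells at 5 mM glucose, no numeric limit stated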); conditions: rat INS-1E insulin secretion, at 10 µM, stronger effect = higher value
[6] = growth inhibition of GSK3B-pretreated HCT116 cells – cell-based, CellTiter-Glo, 0.2 to 20 µM (AID 1117336;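 active = compounds lowering colon cancer cell viability after pretreatment blocking the GSK3B kinase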); conditions: HCT116 viability after GSK3B inhibitor, at 20 µM, stronger effect = higher value
[7] = inhibition of endothelial tube formation, primary screen, imaging, VEGF stimulated, CD31 staining, tube area, NPC library (AID 1117340;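 active = compound that reduces growth-factor-driven endothelial tube area in a mixed cell culture, no cutoff stated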); conditions: VEGF-stimulated ADSC/ECFC co-culture, at 10 µM, stronger effect = higher value
[8] = GLP1 release stimulators, primary, NCI-H716, NPC library (AID 1117341;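 active = compound raises GLP1 secretion from the human gut endocrine cells, with no numeric limit stated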); conditions: NCI-H716 cells, at 10 µM, stronger effect = higher value
[9] = HCT116 colon cancer cell growth inhibition, primary screen, CellTiter-Glo luminescence, NPC library (AID 1117342;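 active = compounds that lower survival of HCT116 colon cancer cells in the luminescence readout, no numeric limit stated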); conditions: at 20 µM (top of the series)
[10] = reduced SW480 viability measured with CellTiter-Glo, NPC library, primary (AID 1117343;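 active = compounds that lower viability of the colon cancer cells in the luminescence readout, with no numeric limit stated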); conditions: CellTiter-Glo luminescence; at 20 µM (top of the series)
[11] = NPC library primary testing for decreased DLD-1 cell viability via CellTiter-Glo (AID 1117346;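 active = compounds that lower survival of DLD-1 colon cancer cells in the luminescence readout, no cutoff given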); conditions: DLD-1 viability, CellTiter-Glo luminescence; at 20 µM (top of the series)
[12] = molecular target: 6-phosphogluconate dehydrogenase, decarboxylating (Homo sapiens) (UniProt P52209); test: inhibition of human phosphogluconate dehydrogenase – biochemical, recombinant enzyme, NADPH absorbance, primary screen (AID 1159550;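 active = at least 20% inhibition of 6-phosphogluconate dehydrogenase activity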); conditions: recombinant 6PGD, NADPH absorbance 341 nm; at 10 µM; stronger effect = higher value
Chain of 6-phosphogluconate dehydrogenase, decarboxylating (Homo sapiens) (P52209 whole entry, looked up): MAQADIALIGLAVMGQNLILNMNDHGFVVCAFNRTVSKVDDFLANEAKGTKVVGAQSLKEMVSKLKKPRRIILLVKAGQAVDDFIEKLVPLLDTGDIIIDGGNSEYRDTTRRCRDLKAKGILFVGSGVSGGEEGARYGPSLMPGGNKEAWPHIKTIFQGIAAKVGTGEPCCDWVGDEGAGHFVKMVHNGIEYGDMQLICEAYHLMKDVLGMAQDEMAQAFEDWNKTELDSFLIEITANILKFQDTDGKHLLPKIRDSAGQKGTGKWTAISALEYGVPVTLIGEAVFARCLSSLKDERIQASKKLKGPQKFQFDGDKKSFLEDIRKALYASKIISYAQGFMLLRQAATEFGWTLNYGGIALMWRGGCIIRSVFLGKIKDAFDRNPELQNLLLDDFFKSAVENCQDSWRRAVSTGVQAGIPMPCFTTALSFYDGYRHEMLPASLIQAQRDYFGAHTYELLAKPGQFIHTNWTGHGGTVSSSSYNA

CC(=O)Oc1ccccc1C(=O)O
inactive: parasite load remaining [1] 80.4% and 75.4% and 33.3% | inhibition [2] -3% | fluorescence ratio (interference) [3] 1 | nuclear beta-catenin stimulation ([4]; at 10 µM) -0.3% | insulin secretion stimulation [5] 0.1% | viability decrease [6] -8.9% | tube area decrease [7] 9.2% | GLP1 secretion stimulation [8] -3.4% | inhibition of viability [9] -5.9% | viability decrease (inhibition) [10] -3.9% | viability decrease (inhibition) [11] -4.2% | inhibition [12] 15.9%
71.3% and 95.3% and 127%: viability [1]
0.2%: nuclear beta-catenin stimulation ([4]; stimulation, at 2 µM)

CN(C)[C@@H]1C(=O)C(C(N)=O)=C(O)[C@@]2(O)C(=O)C3=C(O)c4c(O)ccc(Cl)c4[C@@H](O)[C@H]3C[C@@H]12
inactive: parasite load remaining [1] 68.4% and 96.7% and 81.2% | inhibition [2] -3% | fluorescence ratio (interference) [3] 1 | nuclear beta-catenin stimulation ([4]; at 10 µM) 6.3% | insulin secretion stimulation [5] 0.9% | viability decrease [6] -29.7% | tube area decrease [7] 17.3% | GLP1 secretion stimulation [8] 10.2% | inhibition [12] 0.718%
4.3%: nuclear beta-catenin stimulation ([4]; stimulation, at 2 µM)
95.5% and 71.1% and 88.6%: viability [1]
active: inhibition of viability [9] 57% | viability decrease (inhibition) [10] 107% | viability decrease (inhibition) [11] 94.7%

Cc1cc(N)c2ccccc2[n+]1CCCCCCCCCC[n+]1c(C)cc(N)c2ccccc21
inactive: parasite load remaining [1] 4.91% and -3.56% and 27.5% | inhibition [2] 2% | fluorescence ratio (interference) [3] 0.9 | nuclear beta-catenin stimulation ([4]; at 10 µM) 25% | insulin secretion stimulation [5] -0.4% | GLP1 secretion stimulation [8] -0.6% | inhibition [12] 4.29%
97.2% and 73.1% and 69.2%: viability [1]
-0.1%: nuclear beta-catenin stimulation ([4]; stimulation, at 2 µM)
active: viability decrease [6] 85.5% | tube area decrease [7] 106% | inhibition of viability [9] 74.9% | viability decrease (inhibition) [10] 83% | viability decrease (inhibition) [11] 85.1%

C[C@]12CC[C@@H]3c4ccc(O)cc4CC[C@H]3[C@@H]1CCC2=O
inactive: parasite load remaining [1] 74.7% and 24.8% | inhibition [2] -4% | fluorescence ratio (interference) [3] 1 | nuclear beta-catenin stimulation ([4]; at 10 µM) 2.2% | insulin secretion stimulation [5] -1.5% | viability decrease [6] -6% | tube area decrease [7] 21.8% | GLP1 secretion stimulation [8] -1.2% | inhibition of viability [9] -35.2% | viability decrease (inhibition) [10] 32.8% | viability decrease (inhibition) [11] -3.45% | inhibition [12] -17.4%
-0.2%: nuclear beta-catenin stimulation ([4]; stimulation, at 2 µM)
91.5% and 73.5%: viability [1]

C[N+]1(CCCCC[N+]2(C)CCCC2)CCCC1
inactive: parasite load remaining [1] 24.8% and 111% and 94.9% | inhibition [2] 4% | fluorescence ratio (interference) [3] 1 | nuclear beta-catenin stimulation ([4]; at 10 µM) -1.8% | insulin secretion stimulation [5] 2.5% | viability decrease [6] -7% | tube area decrease [7] -11.3% | GLP1 secretion stimulation [8] -1.6% | inhibition of viability [9] -2.5% | viability decrease (inhibition) [10] -8.4% | viability decrease (inhibition) [11] 6.3% | inhibition [12] 10.2%
48.6% and 96% and 89.3%: viability [1]
0.5%: nuclear beta-catenin stimulation ([4]; stimulation, at 2 µM)

CC(=O)OCC(=O)[C@@]1(O)[C@H](C)C[C@H]2[C@@H]3CCC4=CC(=O)C=C[C@]4(C)[C@@]3(F)[C@@H](O)C[C@@]21C
inactive: parasite load remaining [1] 64% and 76.2% | nuclear beta-catenin stimulation ([4]; at 10 µM) -1.1% | insulin secretion stimulation [5] 0.55% | viability decrease [6] 10.3% | tube area decrease [7] -13.1% | GLP1 secretion stimulation [8] 4% | inhibition of viability [9] 7.2% | viability decrease (inhibition) [10] 32.2% | viability decrease (inhibition) [11] -4.9% | inhibition [12] -7.66%
116% and 94.5%: viability [1]
-2.1%: nuclear beta-catenin stimulation ([4]; stimulation, at 2 µM)

C[C@]12C=CC(=O)C=C1CC[C@H]1[C@@H]3C[C@@H](O)[C@](O)(C(=O)CO)[C@@]3(C)C[C@H](O)[C@@]12F
105% and 93.7% and 75%: viability [1]
inactive: parasite load remaining [1] 59.1% and 78.5% and 29.4% | inhibition [2] -2% | fluorescence ratio (interference) [3] 1 | nuclear beta-catenin stimulation ([4]; at 10 µM) -1.1% | insulin secretion stimulation [5] -0.5% | viability decrease [6] 8.2% | tube area decrease [7] -16.1% | GLP1 secretion stimulation [8] -3.1% | inhibition of viability [9] 11% | viability decrease (inhibition) [10] 13.3% | viability decrease (inhibition) [11] 14.8% | inhibition [12] -17.6%
-0.2%: nuclear beta-catenin stimulation ([4]; stimulation, at 2 µM)

Cc1nnc(SCC2=C(C(=O)O)N3C(=O)[C@@H](NC(=O)Cn4cnnn4)[C@H]3SC2)s1
0.2%: nuclear beta-catenin stimulation ([4]; stimulation, at 2 µM)
98.8% and 78.7% and 99.1%: viability [1]
inactive: parasite load remaining [1] 82.1% and 85.3% and 68.8% | inhibition [2] -3% | fluorescence ratio (interference) [3] 0.9 | nuclear beta-catenin stimulation ([4]; at 10 µM) 0.1% | insulin secretion stimulation [5] -1.7% | viability decrease [6] 3.2% | tube area decrease [7] 10.5% | GLP1 secretion stimulation [8] 2.7% | inhibition of viability [9] 1.2% | viability decrease (inhibition) [10] 4.8% | viability decrease (inhibition) [11] -22.3% | inhibition [12] 1.44%

Cc1scc2c1N(C(=O)CN1CCN(C)CC1)c1ccccc1NC2=O
active: viability decrease (inhibition) [11] 1.4%
49.7% and 86.8% and 142%: viability [1]
1.6%: nuclear beta-catenin stimulation ([4]; stimulation, at 2 µM)
inactive: parasite load remaining [1] 42.9% and 96% and 50.1% | inhibition [2] -3% | fluorescence ratio (interference) [3] 1 | nuclear beta-catenin stimulation ([4]; at 10 µM) 1% | insulin secretion stimulation [5] 4% | viability decrease [6] -15.9% | tube area decrease [7] -6.3% | GLP1 secretion stimulation [8] -2.6% | inhibition of viability [9] -4.6% | viability decrease (inhibition) [10] 2% | inhibition [12] 10.3%

Nc1c2c(nc3ccccc13)CCCC2O (stereo not drawn)
110% and 112%: viability [1]
-0.9%: nuclear beta-catenin stimulation ([4]; stimulation, at 2 µM)
inactive: parasite load remaining [1] 125% and 39.9% | inhibition [2] -4% | fluorescence ratio (interference) [3] 1 | nuclear beta-catenin stimulation ([4]; at 10 µM) -0.8% | insulin secretion stimulation [5] 11.8% | viability decrease [6] 5.9% | tube area decrease [7] 16.1% | GLP1 secretion stimulation [8] 8.3% | inhibition of viability [9] 3.6% | viability decrease (inhibition) [10] 26.9% | viability decrease (inhibition) [11] -22.2% | inhibition [12] 7.08%
